Shown are actives, neighbours in structure and some others; about 2.9% of the full set was active somewhere.
Shn3 3UTR inh = reduction of Shn3 3'UTR firefly luciferase signal, primary screen, Schnurri-3 inhibitor project, cell-based, Clone20 osteoblasts, set 2 | Clone20 osteoblast Shn3 3'UTR firefly luciferase, 24 h | inhibition, % at 12.5 µM | 0.52% of 360,000 active;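 active = mean inhibition of at least 75% with every replicate also reaching 75%; inconclusive = mean inhibition at least 75% but some replicate below; inactive = mean inhibition below 75%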
CF NFkB block = inhibitors of PAF-induced NF-kB signaling, primary screen, cell-based, GFP fluorescence, uHTS. KKLEB NF-kB-GFP reporter, GFP fluorescence overnight. inhibition, % at 5 µM. 0.86% of 360,000 active;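 active = at least 50% inhibition at 5 µM, scaled per plate between neutral and stimulator controls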;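 note: PAF is a Pseudomonas aeruginosa culture filtrate used as stimulus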
KKLEB cytotox = cytotoxicity in KKLEB CF airway cells, primary screen, cytotoxicity control for CF NF-kB inhibitor project, cell-based, uHTS, fluorescence assay plates | activity change (cytotoxicity), % at 5 µM | KKLEB CF airway cells viability, ATPlite luminescence, overnight; stronger effect = lower value; cells stimulated with P. aeruginosa culture filtrate | 0.36% of 360,000 active;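 active = corrected activity change at or below -50% at 5 µM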
HIF-2a inh = HIF-2a reporter inhibitors, primary screen, luminescence, 786-0 RCC cells; 0.72% of 360,000 active; inhibition, % at 18.8 µM; 786-0 RCC cells HIF-2a reporter, luciferase luminescence, overnight;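 active = inhibition of the luminescence signal of 40% or more relative to plate controls, in a single-dose primary screen at 18.75 µM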
LMP1 NFkB inh = EBV LMP1-driven NF-kappaB luciferase reporter inhibitors, primary screen, cell-based, luminescence, single point; LMP1-induced NF-kappaB luciferase reporter cells; inhibition, % at 12.5 µM; 0.69% of 350,000 active; in the data active = inhibition above about 41%; inconclusive = no clear call, values can overlap the other calls
Peg3 promoter = Peg3 promoter-driven luciferase inhibitors, primary screen, cell-based, HeLa, luciferase luminescence; HeLa PEG-Prom luciferase reporter, overnight; inhibition, % at 20 µM; 1.7% of 360,000 active;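 active = inhibition of at least 50% at 20 µM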
Mdm2-MdmX confirm = retested Mdm2-MdmX interaction blockers, confirmation, cell-based, luminescence, single concentration, set 2; shares compounds with HIF-2a inh; SaOS-2 split-luciferase Mdm2/MdmX complementation; inhibition, % at 8 µM; 99% of 740 active; AID 504601, 2011;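 active = mean inhibition of the luminescence signal across two replicates at or above 26 percent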
Target sequence (O15151 whole entry, looked up): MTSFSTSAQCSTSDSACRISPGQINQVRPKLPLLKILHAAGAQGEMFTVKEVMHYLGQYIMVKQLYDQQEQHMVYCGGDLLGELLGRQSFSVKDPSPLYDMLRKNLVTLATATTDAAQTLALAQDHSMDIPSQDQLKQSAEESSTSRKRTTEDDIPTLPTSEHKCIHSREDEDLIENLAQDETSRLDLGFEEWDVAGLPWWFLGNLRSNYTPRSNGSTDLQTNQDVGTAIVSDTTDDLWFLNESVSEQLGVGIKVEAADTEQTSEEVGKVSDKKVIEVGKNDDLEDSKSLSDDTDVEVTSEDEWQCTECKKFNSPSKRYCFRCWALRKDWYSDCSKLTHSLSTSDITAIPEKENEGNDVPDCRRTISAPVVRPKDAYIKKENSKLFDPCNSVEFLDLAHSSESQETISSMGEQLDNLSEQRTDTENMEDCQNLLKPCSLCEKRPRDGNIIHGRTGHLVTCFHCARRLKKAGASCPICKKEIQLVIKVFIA
Target sequence (Q00987 whole entry, looked up): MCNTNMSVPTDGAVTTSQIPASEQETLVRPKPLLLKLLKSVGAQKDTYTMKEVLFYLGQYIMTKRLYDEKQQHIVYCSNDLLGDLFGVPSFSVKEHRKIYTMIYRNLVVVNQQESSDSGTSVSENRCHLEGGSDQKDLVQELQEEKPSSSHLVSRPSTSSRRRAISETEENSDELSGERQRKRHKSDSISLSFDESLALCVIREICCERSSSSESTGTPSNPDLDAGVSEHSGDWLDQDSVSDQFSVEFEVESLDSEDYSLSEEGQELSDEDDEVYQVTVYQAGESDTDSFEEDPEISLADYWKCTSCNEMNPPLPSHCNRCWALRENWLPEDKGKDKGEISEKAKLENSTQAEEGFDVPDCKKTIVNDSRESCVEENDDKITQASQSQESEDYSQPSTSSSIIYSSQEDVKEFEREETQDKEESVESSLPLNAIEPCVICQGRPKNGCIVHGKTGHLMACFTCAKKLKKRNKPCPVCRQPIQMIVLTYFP
HIF-2a inh conf = HIF-2a reporter inhibitor retest, confirmation, luminescence, 786-0 RCC cells; 56% of 1,800 active; shares compounds with HIF-2a inh; inhibition, % at 18.8 µM; AID 651580, 2012; HIF-2a luciferase reporter luminescence, overnight;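 active = mean inhibition across four replicates of at least 40 percent at the single tested concentration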
HIF-1a counter = HIF-1a luciferase reporter signal reduction – MiaPaCa-2 cells, single concentration, counter-screen for HIF-2a inhibitor project, confirmation; 72% of 1,800 active; inhibition, % at 18.8 µM; shares compounds with HIF-2a inh; AID 651589, 2012; MiaPaCa-2 HIF-1a luciferase reporter, desferoxamine, overnight;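 active = mean inhibition of the reporter signal across four replicates at the single tested dose of 50% or more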
Hits are given with their value; - = inactive; ? = inconclusive; . = not tested or not shown; ! = a repeat was not active.

SMILES | Shn3 3UTR inh | CF NFkB block | KKLEB cytotox | HIF-2a inh | LMP1 NFkB inh | Peg3 promoter | HIF-2a inh conf | HIF-1a counter | others
CC(=O)C1CCC2C3CCC4=CC(=O)CCC4(C)C3(Br)C(=O)CC12C (stereo unspecified) | - | - | - | - | - | - | . | .
Fc1ccc(Oc2cnc3ccccc3n2)cc1 | - | - | - | - | - | - | . | .
COCCCNC(=O)COc1ccc(-c2nccc(-c3ccccn3)n2)cc1 | - | - | - | 40 | - | - | - | -
ClC(Cl)(c1nnnn1-c1ccccc1)c1nnnn1-c1ccccc1 | - | - | - | 52 | - | - | - | -
CN(C)CCCNC(=O)c1ccc(-c2nc(-c3ccc(Cl)cc3)cs2)cc1 | - | - | - | 88.5 | - | 103.1 | - | 106.2
CC1=C(C(=O)OCC2CCCCC2)C(c2ccc(O)cc2)NC(=O)N1 (stereo unspecified) | - | - | - | - | - | - | . | .
CC(=O)Nc1ccc(NC(=O)c2c([N+](=O)[O-])c(C(C)(C)C)nn2C)cc1 | - | - | - | 60.0 | - | - | 66.7 | -
Cc1ccc(-c2nc3ncccc3o2)cc1NC(=O)c1ccc([N+](=O)[O-])o1 | - | - | - | 54 | - | 57 | - | 102
CCN1CCN(c2cc(C)c3cc(NC(=S)NCCN(C)C)ccc3n2)CC1 | - | - | - | - | - | - | . | .
Cc1ccc(Cl)cc1NC1=C/C(=N\S(=O)(=O)c2cccs2)c2ccccc2C1=O | 97 | 92 | -105 | 90 | 60! | 110 | . | . | Mdm2-MdmX confirm=102
COc1cc(/C=C(/C(=O)c2cccs2)c2nc3ccccc3[nH]2)ccc1O | - | - | - | 68 | - | 103 | - | 104
CCCCN(Cc1nc2ccccc2c(=O)[nH]1)C(=O)COc1ccc(F)cc1Cl | - | - | - | - | - | - | . | .
COc1ccc2[nH]c(C(=O)N/N=C/c3ccccc3OC)cc2c1 | - | - | - | - | - | - | . | .
CC(=O)Nc1ccc(Nc2cc(N3CCOCC3)c3nonc3c2[N+](=O)[O-])cc1 | - | - | - | 42 | - | - | - | 76
CCOC(=O)C1(C)CCCN(C(=O)c2ccccc2F)C1 (stereo unspecified) | - | - | - | - | . | - | . | .
CC(=O)OCCCNc1cc(Sc2nc3ccccc3s2)c2nonc2c1[N+](=O)[O-] | 101 | - | - | - | - | 105 | . | . | Mdm2-MdmX confirm=103
Brc1ccccc1/C=N/N1CCCCC1 | - | - | - | 45.1 | - | - | - | -
CCOC(=O)C1=C(O)/C(=C/c2cn(CC(=O)NCC3CCCO3)c3ccccc23)SC1=Nc1ccc(C)cc1 (stereo unspecified) | - | 58 | -56 | - | - | 59 | . | . | Mdm2-MdmX confirm=86
O=c1c2ccccc2sn1-c1ccc(Cl)cc1Cl | - | - | - | - | - | - | . | .
COc1ccc(C(=O)Nc2nc3ccccc3[nH]2)cc1 | - | - | - | 49 | 55 | - | 64 | 68
CCN(CC)c1ccc(NC(=O)CCCCC(=O)Nc2ccc(N(CC)CC)cc2)cc1 | - | - | - | 65 | - | - | 66 | -
C=C1C(=O)OC2C1CCC(C)=C1C(=O)C3OC3(C)C12 (stereo unspecified) | 98 | 86 | -85 | 92 | - | 107 | 97 | 101
NC(=O)c1ccc(NCCc2ccco2)cc1 | - | - | - | - | . | - | . | .
O=[N+]([O-])c1c(NCCCO)cc(N2CCCCCC2)c2nonc12 | - | - | - | - | - | - | . | .
C=C1C(=O)O[C@@H]2C[C@@H](C)[C@@H]3C=CC(=O)[C@@]3(C)[C@@H](OC(C)=O)[C@H]12 | . | . | . | . | . | . | . | . | Mdm2-MdmX confirm=102
SMILES | Shn3 3UTR inh | CF NFkB block | KKLEB cytotox | HIF-2a inh | LMP1 NFkB inh | Peg3 promoter | HIF-2a inh conf | HIF-1a counter | others
CCc1ccc(NC(=O)NCC2CCN(Cc3cccc(Cl)c3)CC2)cc1 | - | - | - | - | - | - | . | .
C=CS(=O)(=O)c1ccc(Oc2ccc(S(=O)(=O)C=C)cc2)cc1 | 96 | 99 | -56 | 90 | ? | 107 | 90 | 106
COc1cc(CN2CCCC(N3CCc4ccccc4C3)C2)c(Cl)cc1O (stereo unspecified) | - | - | - | - | - | - | . | .
CCN1CCCC1CNC(=O)C1CCN(Cc2nc(-c3cccc(Br)c3)oc2C)CC1 (stereo unspecified) | - | - | - | 66 | - | 91 | - | 104
CCOC(=O)C/C(N)=N/NC(=O)c1ccc(Cl)cc1Cl | - | - | - | - | - | - | . | .
COc1ccc(/C=C/c2c([N+](=O)[O-])c(=O)n(C)c(=O)n2C)c(OC)c1 | - | - | - | - | - | - | . | .
CC1C(=NO)C(C)C(c2ccccc2)NC1c1ccccc1 (stereo unspecified) | - | - | - | - | - | - | . | .
CC1(C)Cc2c(sc(NC(=O)COc3cccc4ccccc34)c2C#N)C(C)(C)N1 | - | - | - | 49.5 | - | 90.4 | - | 53.1 | Mdm2-MdmX confirm=103.5
CCCc1ccc(-c2ccc(/C=C/C(=O)O)cc2)nc1 | - | - | - | 87 | 75 | - | 89 | 91
Cn1nnnc1N=N/C(=N/Nc1ccccc1)c1ccccc1 | - | - | - | - | 60 | 52 | . | . | Mdm2-MdmX confirm=91
c1ccc2c(C3=NNC(=NC4CC4)SC3)c[nH]c2c1 | - | - | - | - | - | - | . | .
COC(=O)C(=Cc1ccc(OCc2ccc([N+](=O)[O-])cc2)c(OC)c1)C(=O)OC | - | - | - | 81 | - | - | 82 | 101
CCN(C(=O)C(=O)c1c[nH]c2ccccc12)c1ccccc1 | - | - | - | - | - | - | . | .
CCC(C)NCC(=O)Nc1cc(S(=O)(=O)N(CC)c2ccccc2)ccc1Cl (stereo unspecified) | - | - | - | - | - | - | . | .
O=c1cc(O)c(-c2ccc(Cl)cc2)c(Cl)[nH]1 | . | - | - | - | - | - | . | .
